Our source for the cell viability, % of control (lower = more cytotoxic) values is PubChem BioAssay (NCATS).

The nature of this experiment: High-throughput drug toxicity screening in the BPDCN cell line Gen2.2 (AID 1224824). To be noted: Gen2.2 BPDCN cells; at 45.8 µM (top of the series). An excerpt: Blastic plasmacytoid dendritic cell neoplasm (BPDCN) is a rare, aggressive and largely incurable hematologic malignancy originating from plasmacytoid dendritic cells (pDCs). Although an initial response to chemotherapy is common, BPDCN prognosis is extremely poor and most patients relapse with drug-resistant disease leading to a median overall survival of ~1 year after diagnosis. To explore novel potential therapeutic strategies in BPDCN, we performed a high-throughput drug toxicity screening in BPDCN cell liens, using of a library of 1,912 small molecules, enriched for compounds that are either approved or in early stages of development for cancer therapy.
A total of 500 exponentially growing Gen2.2 cells were seeded per well in 5 uL of media (RPMI + Glutamine, without phenol red plus10% FBS and 1X Pen/Strep) into 1536-well solid white high base tissue culture treated Greiner One Bio Plates (789173-F), using a multidrop combi dispenser and a small sterile cassette. Compounds and controls totaling 23nL per well (negative control DMSO and positive control 9.2 uM Bortezomib-final) were immediately added to the plates using a 1536 head pin tool from Kalypsys. The plates were then covered with stainless steel gasket lids from Kalypsys and incubated for 48 hours at 37C under 95% relative humidity with 5% CO2. After 48 hours, the plates were removed and allowed to reach room temperature before 3 uL of Cell Titer Glo reagent (Promega) were added using an Aurora Flying Reagent Dispenser Bioraptor. The plates were then spun at 1000 rpms to remove bubbles and incubated for 15 minutes at room temperature before reading on a ViewLux using a luminescent filter with a 10 second exposure. The relative luciferase units were used to calculated percent activity using DMSO as 100% and Bortezomib as 0%.
As to `CC(C)N[C@@H]1CCn2c(=O)[nH]c3cccc(c32)[C@@H]1O`, the cell viability, % of control (lower = more cytotoxic) was determined as 22.6%. The figure for `CC(=Cc1csc(C)n1)[C@@H]1C[C@H]2O[C@@H]2CCC[C@H](C)[C@@H](O)[C@@H](C)C(=O)C(C)(C)[C@@H](O)CC(=O)O1` is 50.1%; for `O=S(=O)(CC1CS1)c1ccc(Oc2ccccc2)cc1` (stereo not given) it is 3.87%. The figure for `COc1cc2cc(c1Cl)N(C)C(=O)C[C@H](OC(=O)C(C)C)[C@]1(C)O[C@H]1[C@H](C)[C@@H]1C[C@@](O)(NC(=O)O1)[C@H](OC)C=CC=C(C)C2` is 10.1%; for `O=C(Nc1ccncc1)C(=O)c1cn(Cc2ccc(Cl)cc2)c2ccccc12` it is 73.9%; for `C[C@@H]1CC[C@@]2(OC1)O[C@H]1C[C@H]3[C@@H]4CC=C5C[C@@H](O[C@@H]6O[C@H](CO)[C@@H](O[C@@H]7O[C@@H](C)[C@H](O)[C@@H](O)[C@@H]7O)[C@H](O)[C@@H]6O[C@@H]6O[C@@H](C)[C@H](O)[C@@H](O)[C@@H]6O)CC[C@]5(C)[C@@H]4CC[C@]3(C)[C@@H]1[C@H]2C` it is 10.6%. For the compound `COc1ccc(N(C(=O)Oc2c(C)cccc2C)c2ccnc(Nc3ccc(N4CCN(C)CC4)cc3)n2)c(OC)c1`, the cell viability, % of control (lower = more cytotoxic) worked out at 137%. Take `CCCC[N+]1(C)[C@H]2CC(OC(=O)[C@H](CO)c3ccccc3)C[C@H]1[C@H]1O[C@H]12` (stereo not given in full): the cell viability, % of control (lower = more cytotoxic) was determined as 119%. The figure for `Oc1ccc2c3c1O[C@H]1c4[nH]c5c(c4C[C@@]4(O)[C@@H](C2)N(CC2CC2)CC[C@]314)C[C@@]1(O)[C@H]2Cc3ccc(O)c4c3[C@@]1(CCN2CC1CC1)[C@H]5O4` is 143%; for `CCC(=O)OC1CCC2C3CCC4=CC(=O)CC[C@@]4(C)C3CC[C@]12C` (stereo not given in full) it is 223%. Consider `Cc1c(C(=O)Nc2cccc(C(F)(F)F)c2)cc(-c2ccccc2)n1CCCN1CCOCC1`, for which the cell viability, % of control (lower = more cytotoxic) worked out at 52.7%. The value for `COc1ccc2c(c1)CN(C)CC2c1ccc(Cl)c(Cl)c1` (stereo not given) was 41%; that for `COCC1(CO)C(=O)C2CCN1CC2` (stereo not given) was 4.6%. The value for `O=C(Oc1ccc([N+](=O)[O-])cc1)N1CCN(Cc2cccc(Oc3ccccc3)c2)CC1` was 151%; that for `CC[C@@]1(O)C(=O)OCc2c1cc1n(c2=O)Cc2cc3ccccc3nc2-1` was 4.89%; that for `O=C(N[C@H]1CN2CCC1CC2)c1ccc(Cl)cc1` was 126%. Regarding `CCOC(=O)c1c(C(C#N)=CN)c2ccc(Cl)c(Cl)c2n1C`, the cell viability, % of control (lower = more cytotoxic) was determined as 130%. Regarding `C[C@@H]1O[C@@H](O[C@@H]2C=C3CC[C@@H]4[C@@H](CC[C@]5(C)[C@H](c6ccc(=O)oc6)CC[C@@]45O)[C@@]3(C)CC2)[C@H](O)[C@H](O)[C@H]1O`, the cell viability, % of control (lower = more cytotoxic) came out at 16.6%. The figure for `CSCC[C@@H](NC(=O)[C@@H](Cc1ccccc1)NC(=O)CNC(=O)CNC(=O)[C@@H](N)Cc1ccc(O)cc1)C(=O)O` is 140%; for `O=c1cccc2n1CC1CNC[C@H]2C1` it is 51.5%. `CCN1C[C@]2(OC(=O)c3ccccc3NC(C)=O)CC[C@H](OC)[C@@]34[C@H]5CC6[C@@H](OC)C[C@](O)(C(C[C@@H]23)[C@@H]14)[C@@]5(O)[C@@H]6OC`: the cell viability, % of control (lower = more cytotoxic) is 137%. The figure for `COc1ccc2c(c[n+](C)c3c4cc5c(cc4ccc23)OCO5)c1OC` is 7.65%. The value for `c1ccc(CCCN2CCN(CCOC(c3ccccc3)c3ccccc3)CC2)cc1` was 8.38%. The value for `O=[N+]([O-])c1ncc[nH]1` was 102%; that for `NC1CC1c1ccccc1` (stereo not given) was 70.9%.

As to `C[C@]12CC[C@H]3[C@@H](CCC4=CC(=O)CC[C@@]43C)[C@H]1CC[C@H]2OC(=O)CCC1CCCC1`, the cell viability, % of control (lower = more cytotoxic) is 94%.

As for `CCOC(=O)Nc1ccc(NCc2ccc(F)cc2)cc1N`, the cell viability, % of control (lower = more cytotoxic) came to 120%. Turning to `C1=C2CCCN[C@H]2[C@@H]2C[C@H]1[C@@H]1CCCCN1C2`, the cell viability, % of control (lower = more cytotoxic) came out at 131%.

As for `CCc1c(C(=O)C(N)=O)c2c(OCC(=O)O)cccc2n1Cc1ccccc1`, the cell viability, % of control (lower = more cytotoxic) was 114%.

Consider `Cc1ccccc1-n1c(Cn2cnc3c(N)ncnc32)nc2cccc(C)c2c1=O`, for which the cell viability, % of control (lower = more cytotoxic) turned out to be 68.3%.

For the compound `CCNC(=O)CC1N=C(c2ccc(Cl)cc2)c2cc(OC)ccc2-n2c(C)nnc21` (stereo not given), the cell viability, % of control (lower = more cytotoxic) stood at 15.2%. The value for `CC(=O)Nc1ccc(OC[C@](C)(O)C(=O)Nc2ccc([N+](=O)[O-])c(C(F)(F)F)c2)cc1` was 138%; that for `Cc1[nH]nc2ccc(-c3cncc(OC[C@@H](N)Cc4c[nH]c5ccccc45)c3)cc12` was 1.9%; that for `C[C@@H]1CC[C@H]2[C@@H](C)C(=O)O[C@@H]3O[C@@]4(C)CC[C@H]1[C@]32OO4` was 95.1%.

In the case of `CCNC(=O)C[C@@H]1N=C(c2ccc(Cl)cc2)c2cc(OC)ccc2-n2c(C)nnc21`, the cell viability, % of control (lower = more cytotoxic) amounted to 12.3%. As for `COc1ccc(C(=O)c2c(C)n(CCN3CCOCC3)c3cc(I)ccc23)cc1`, the cell viability, % of control (lower = more cytotoxic) amounted to 4.27%. The figure for `Cc1c(C(=O)c2cccc3ccccc23)c2cccc3c2n1[C@H](CN1CCOCC1)CO3` is 17.7%. As to `O=C(N[C@@H](COc1ccc2[nH]c(=O)[nH]c2c1)c1ccccc1)c1cccn(Cc2ccc(F)c(F)c2)c1=O`, the cell viability, % of control (lower = more cytotoxic) is 46.5%. The figure for `N=c1c2c(-c3ccccc3)c(-c3ccccc3)n(Cc3ccccc3)c2ncn1C1CCC(O)CC1` (stereo not given) is 130%. As to `COc1ccc(CC2NCCc3cc(OC)c(OC)cc32)cc1OC` (stereo not given), the cell viability, % of control (lower = more cytotoxic) is 150%.
